A short description of assay [1]: P-glycoprotein substrates identified in KB-8-5-11 adenocarcinoma cell line, qHTS therapeutic library screen (AID 1346987). Further: nearly all actives have a fitted effect of over 65% in size. Further: potency means the concentration at half of the fitted maximal effect. In outline:
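Compounds are pinned in dose-response onto KB-8-5-11 cells (500 cells/well, colchicine-free medium) and left 72 h at 37 degree C. CellTiter-Glo luminescence then yields AC50 values.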

Assay [2] deals with Zika virus NS2B-NS3 protease (unlinked complex). In words: Primary screen GU Rhodamine qHTS for Zika virus inhibitors: Unlinked NS2B-NS3 protease assay (AID 1347159). Further: on the % scale 0 is the no-effect control and ±100 the full control effect; nearly all actives have a fitted effect of over 60% in size. In a few lines:
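Enzyme 25 nM in Tris-HCl pH 8.0 + 0.01% Tween 20; compounds up to 114 microM, 15 min RT dark; + Rhod110 substrate 1.5 microM; read t0 and 15 min; delta fluorescence → % inhibition → 4-parameter Hill fit.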
(In general: qHTS replaces the single test concentration by a dilution series.)

The test system of assay [3] is Zika virus NS2B-NS3 protease (linked construct). Briefly: Primary screen NINDS Rhodamine qHTS for Zika virus inhibitors (AID 1347160). Further: on the % scale 0 is the no-effect control and ±100 the full control effect; nearly all actives have a fitted effect of over 55% in size. In outline:
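Enzyme (25 nM, linked NS2B-NS3) was preincubated 15 min with compound in 10 mM Tris-HCl pH 8.0, 0.01% Tween 20. Rhodamine110 substrate (1.5 microM) was then added and fluorescence read at start and after 15 min.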

Assay [4] deals with Calcium and integrin-binding protein 1 (Homo sapiens) (UniProt Q99828). Briefly: Primary qHTS for Identification of Calcium Integrin Binding Protein 1 (CIB1) Competitor (AID 1508620). Further: top concentration of the series differs between compounds; on the % scale 0 is the no-effect control and ±100 the full control effect. In a few lines: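 Fluorescence polarization competition: GST-tagged CIB1 (1 uM final) preincubated with compound 15 min at room temperature, then FITC-labelled alphaIIb peptide (100 nM final) added. After 15 min at room temperature, polarization read at Ex 480/Em 540.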
Sequence of Calcium and integrin-binding protein 1 (Homo sapiens) (Q99828 whole entry, looked up): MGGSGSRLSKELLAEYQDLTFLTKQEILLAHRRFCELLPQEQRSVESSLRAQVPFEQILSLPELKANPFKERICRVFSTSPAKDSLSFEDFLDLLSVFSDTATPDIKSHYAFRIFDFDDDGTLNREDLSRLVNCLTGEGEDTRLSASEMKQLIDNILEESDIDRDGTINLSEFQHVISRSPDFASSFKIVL

Assay [5] is described as follows: Primary qHTS for inhibitors of nuclear receptor binding SET domain protein 2 (NSD2) in an isogenic RCH-ACV NSD2 p.E1099K mutant (9B) (AID 1645876). Further: potency means the concentration at half of the fitted maximal effect; nearly all actives have a fitted effect of over 70% in size.
Assay [6] can be described thus: Primary qHTS for inhibitors of nuclear receptor binding SET domain protein 2 (NSD2) in an RCH-ACV wild type WT cells (2C) (AID 1645877). Further: potency means the concentration at half of the fitted maximal effect; nearly all actives have a fitted effect of over 70% in size.
The target in assay [7] is Glutathione peroxidase 1 (Homo sapiens) (UniProt P07203). Briefly: Primary qHTS Assay for Inhibitors of Recombinant Selenoprotein Glutathione Peroxidase 1 (GPX1) (AID 1845191). Further: nearly all actives have a fitted effect of over 65% in size. In outline:
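GR-coupled readout: NADPH consumption tracked by fluorescence, ex 340/em 450 nm, at t=0 and after 15 min at RT. Final mix 10 nM GPX1, 1 mM GSH, 0.5 mM CHP, 0.5 mM NADPH, 100 nM GR, 0.01% BSA, following 30 min enzyme–compound preincubation.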

In assay [8] the target is Luciferin 4-monooxygenase (Photinus pyralis) (UniProt P08659). In words: Primary firefly luciferase (FLuc) qHTS assay for identification of artifact compounds. (AID 1845220). Further: nearly all actives have a fitted effect of over 60% in size. As to conditions: outcome: dose series up to 54.1 µM unless noted. In outline:
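Enzymatic FLuc inhibition assay: compounds pre-exposed to luciferin/ATP (10 uM each) for 15 min, then purified P. pyralis enzyme at 10 nM added. Read-out: luminescence at 5 min.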

Assay [9] deals with Nanoluciferase (engineered Oplophorus gracilirostris luciferase). In words: Primary Nanoluciferase (NLuc) qHTS assay for identification of artifact compounds. (AID 1845222).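 Further: NLuc secreted into diluted conditioned medium of S16 cells; 0% = DMSO and -100% = no enzyme.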 In a few lines:
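S16 cell supernatant NLuc, 1:55; cpds qHTS; 15 min RT dark; Nano-Glo substrate 1:100, 5 min; luminescence; Hill fit of % inhibition.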

Assay [10] is described as follows: Primary redox qHTS assay for identification of artifact compounds. (AID 1845223).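 Further: 0% = DMSO and 100% = reference compound.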 In outline: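 Redox-cycling detection via DTT (250 uM final) oxidation coupled to Amplex Red (25 uM)/HRP (250 mU/mL) in HBSS. 15 min preincubation plus 30 min after DTT, room temperature. Ex/Em 525/598 nm; 4-parameter Hill fit against DMSO and 10 uM DA3003.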
Assay [11] deals with HaCat. In words: Cytotoxic Profiling of Annotated Libraries Using Quantitative High-Throughput Screening (AID 1296008). Further: nearly all actives have a fitted effect of over 60% in size. Further: potency means the concentration at half of the fitted maximal effect. On max response: on the % scale 0 is the no-effect control and ±100 the full control effect. The conditions noted are these: Five cell lines viability, CellTiter-Glo ATP luminescence, 48-72 h; max response: stronger effect = lower value. In a few lines:
(§1)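 Cells exposed to compounds for 48 or 72 hr at 37 degrees Celsius. Viability read as ATP-coupled luminescence with CellTiter-Glo after 10 min at room temperature.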
A general note: In ATP-based viability assays light output follows the ATP content of the culture.

A further assay deals with NIH3T3. The assay is described as above. The conditions noted are these: Five cell lines viability, CellTiter-Glo ATP luminescence, 48-72 h; max response: stronger effect = lower value. In a few lines:
as §1

For another assay, the system named is CASKI. Briefly: Primary qHTS to identify gynecologic anti-cancer compounds using libraries of approved drugs and bioactive compounds (AID 1345084). Further: nearly all actives have a fitted effect of over 55% in size. Further: potency means the concentration at half of the fitted maximal effect. The conditions noted are these: Gynecologic cancer cell panel viability, ATPlite luminescence, 48 h; series mostly up to 57.5 µM. In outline:
(§2)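 Cytotoxicity screen measuring ATP content by luciferase luminescence. Each compound is applied at five concentrations for 48 h at 37 C with 5% CO2.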

For the next assay, the system named is Es-2. The description is as above. The conditions noted are these: Gynecologic cancer cell panel viability, ATPlite luminescence, 48 h; series mostly up to 57.5 µM. In a few lines: as §2
The test system of another assay is HeLa. Described as above. As to conditions: Gynecologic cancer cell panel viability, ATPlite luminescence, 48 h; series mostly up to 57.5 µM. In a few lines:
as §2

For a further assay, the system named is JEG-3. The description is as above. The conditions noted are these: Gynecologic cancer cell panel viability, ATPlite luminescence, 48 h; series mostly up to 57.5 µM. In outline:
as §2

In the next assay the test system is OV90. The assay is described as above. The conditions noted are these: Gynecologic cancer cell panel viability, ATPlite luminescence, 48 h; series mostly up to 57.5 µM. In a few lines: as §2
Another assay has as its system SKOV3. Described as above. As to conditions: Gynecologic cancer cell panel viability, ATPlite luminescence, 48 h; series mostly up to 57.5 µM. In outline:
as §2

The subject of the next assay is Tov-21-G. Described as above. As to conditions: Gynecologic cancer cell panel viability, ATPlite luminescence, 48 h; series mostly up to 57.5 µM. In a few lines: as §2
Assay [12] addresses Phospholipid hydroperoxide glutathione peroxidase GPX4 (Homo sapiens) (UniProt P36969). In words: Primary qHTS Assay for Inhibitors of Recombinant Selenoprotein Glutathione Peroxidase 4 (GPX4) (AID 1845192). Further: nearly all actives have a fitted effect of over 65% in size. In outline: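 Steps: GPX4 plus compound, 30 min RT; add GR/GSH/NADPH master mix; start with cumene hydroperoxide; read 340/450 nm fluorescence at 0 and 15 min. Finals were 200 nM GPX4, 1 mM GSH, 0.5 mM CHP, 0.5 mM NADPH, 100 nM GR.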

The test system of another assay is KB-3-1. In words: Cytotoxic Profiling of Annotated Libraries Using Quantitative High-Throughput Screening (AID 1296008). Further: nearly all actives have a fitted effect of over 60% in size. Further: potency means the concentration at half of the fitted maximal effect. On max response: on the % scale 0 is the no-effect control and ±100 the full control effect. The conditions noted are these: Five cell lines viability, CellTiter-Glo ATP luminescence, 48-72 h; max response: stronger effect = lower value. In a few lines: as §1
In assay [13] the test system is HACAT. Briefly: qHTS assay to identify novel small-molecules to repurpose for Merkel cell carcinoma treatment (AID 1296009). Further: nearly all actives have a fitted effect of over 60% in size. Further: potency means the concentration at half of the fitted maximal effect. As to conditions: MCC and control cell lines, CellTiter-Glo viability, 72 h; at 44.8 µM (top of the series) unless noted. In outline:
(§3)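 Dose-response viability screen; 72 hr exposure at 37 degree celsius; CellTiter-Glo added, 10 min room temperature, luminescence read; RLUs scaled between no-cell and DMSO wells.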

The next assay concerns C33A. Briefly: Primary qHTS to identify gynecologic anti-cancer compounds using libraries of approved drugs and bioactive compounds (AID 1345084). Further: nearly all actives have a fitted effect of over 55% in size. Further: potency means the concentration at half of the fitted maximal effect. The conditions noted are these: Gynecologic cancer cell panel viability, ATPlite luminescence, 48 h; series mostly up to 57.5 µM. In outline: as §2
A further assay deals with CAOV3. The description is as above. The conditions noted are these: Gynecologic cancer cell panel viability, ATPlite luminescence, 48 h; series mostly up to 57.5 µM. In outline: as §2
The next assay deals with Hek293T. Described as above. As to conditions: Gynecologic cancer cell panel viability, ATPlite luminescence, 48 h, control line for the selectivity index; series mostly up to 57.5 µM. In outline:
as §2

For another assay, the system named is PA-1. The assay is described as above. As to conditions: Gynecologic cancer cell panel viability, ATPlite luminescence, 48 h; series mostly up to 57.5 µM. In a few lines: as §2
In another assay the test system is Tov112D. The description is as above. The conditions noted are these: Gynecologic cancer cell panel viability, ATPlite luminescence, 48 h; series mostly up to 57.5 µM. In a few lines:
as §2

Assay [14] in a line: Primary fluorescence-based thiol-reactive (MSTI) qHTS assay for identification of artifact compounds. (AID 1845221).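 Further: thiol-reactive compounds lower the probe fluorescence signal; nearly all actives have a fitted effect of over 65% in size.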 In outline:
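Curve-fitted percent inhibition (4-parameter Hill) derived from fluorescence, Ex 525/Em 598 nm, scaled with Acetyl-MSTI and MSTI; 1 h incubation at room temperature.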

The subject of another assay is CRL-7250. In words: qHTS assay to identify novel small-molecules to repurpose for Merkel cell carcinoma treatment (AID 1296009). Further: nearly all actives have a fitted effect of over 60% in size. Further: potency means the concentration at half of the fitted maximal effect. The conditions noted are these: MCC and control cell lines, CellTiter-Glo viability, 72 h; series mostly up to 92 µM. In outline: as §3
For a further assay, the system named is HEK293. In words: Cytotoxic Profiling of Annotated Libraries Using Quantitative High-Throughput Screening (AID 1296008). Further: nearly all actives have a fitted effect of over 60% in size. Further: potency means the concentration at half of the fitted maximal effect. On max response: on the % scale 0 is the no-effect control and ±100 the full control effect. As to conditions: Five cell lines viability, CellTiter-Glo ATP luminescence, 48-72 h; max response: stronger effect = lower value. In a few lines: as §1

For 5 compounds, Potency, outcome and max response results are on record in PubChem BioAssay (NCATS).

Unmarked numbers belong to inactive results. Records with an inconclusive call do not appear. Active and inactive are the calls of the source. The call rests on the fitted dose curve; in most records, active means well fitted curve in the direction sought with a large enough effect; inconclusive means small, poorly fitted or top-dose-only effect, or another doubt; inactive means no such curve, though single readings can be large; an effect the other way counts as inactive or inconclusive.

Sequence of Glutathione peroxidase 1 (Homo sapiens) (P07203 whole entry, looked up): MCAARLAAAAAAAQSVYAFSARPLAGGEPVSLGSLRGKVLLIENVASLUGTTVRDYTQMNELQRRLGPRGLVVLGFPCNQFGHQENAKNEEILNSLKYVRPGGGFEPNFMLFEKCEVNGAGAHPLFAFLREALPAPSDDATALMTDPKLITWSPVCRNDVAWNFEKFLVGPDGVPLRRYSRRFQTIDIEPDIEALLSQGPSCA
Sequence of Phospholipid hydroperoxide glutathione peroxidase GPX4 (Homo sapiens) (P36969 whole entry, looked up): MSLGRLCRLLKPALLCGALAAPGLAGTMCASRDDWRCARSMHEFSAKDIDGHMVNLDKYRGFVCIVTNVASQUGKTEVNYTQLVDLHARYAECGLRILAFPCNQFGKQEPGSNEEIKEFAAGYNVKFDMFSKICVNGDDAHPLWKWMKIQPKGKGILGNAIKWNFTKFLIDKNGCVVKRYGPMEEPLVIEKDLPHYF

Turning to `C=C1[C@@H](O)[C@]2(O)OC[C@]34C2[C@]2(C)C(C[C@H]3OC(=O)[C@H](O)[C@@]14O)C(C)=CC(=O)[C@H]2O` (some centres undefined), the Potency result in [1], in assay [2], in assay [3], in [4], in assay [7] and in [9] was “inactive” each time. In addition, the Potency result (in assay [10]; in the assay with CASKI; in the assay on Es-2; in the assay on HeLa; in the assay with JEG-3; in the assay with OV90) was “inactive” each time. Besides, the Potency result in the assay on SKOV3 and with Tov-21-G was “inactive” in each case. For the same compound, the Potency was 4.47 µM (active) in assay [5] and 3.17 µM (active) in [6]. Further, in assay [8], the outcome is “inactive [at 25.7 µM]”. Further, the max response in the assay with HaCat [11] was 3.98%; with NIH3T3, -5.4%.

Consider `CCC1(O)CCC2C3CCC4=CC(=O)CCC4C3CCC21CC` (centres undefined), for which the Potency result in assay [2], in assay [3], in [4], in assay [7], in assay [12] and in [10] was “inactive” each time. Besides, the Potency result in the assay on C33A, in the assay on CAOV3, in the assay on CASKI, in the assay on Es-2, in the assay on Hek293T and in the assay with JEG-3 was “inactive” each time. For the same compound, the Potency result in the assay with OV90, in the assay on PA-1, with SKOV3, in the assay with Tov-21-G and with Tov112D was “inactive” in each case. Also, the Potency in assay [5] is 20.5 µM (active). The call (in [8]; in the assay on HaCat [11]; in the assay with HACAT [13]) was inactive. Besides, the figures for the max response with KB-3-1 and in the assay with NIH3T3 were -10.9% and 1.71%, respectively.

In the case of `CC1CCCCCC(=O)c2c(O)cc(O)cc2CC(=O)O1` (centres undefined), the Potency result in assay [1], in [2], in assay [3], in assay [4], in [7] and in assay [14] was “inactive” in each case. Also, the Potency entry (in assay [9]; in assay [10]; in the assay on C33A; in the assay on CAOV3; in the assay with CASKI; with Es-2) was “inactive” throughout. Also, the Potency result with HeLa, with Hek293T, in the assay on JEG-3, with OV90, with PA-1 and in the assay with SKOV3 was “inactive” each time. Further, the Potency entry in the assay on Tov-21-G and in the assay on Tov112D was “inactive” in each case. The compound was classed as inactive (in assay [8]; with HaCat [11]; with HACAT [13]). The max response in the assay with KB-3-1 was -18.6%; in the assay on NIH3T3 it was 2.84%.

Regarding `Fc1cc(F)c2c(c1)[C@H]1C=CC[C@H]1C(c1cccnc1)N2` (some centres undefined), the Potency is 4.61 µM (active) in assay [1]; 6.49 µM (active) in assay [5]; 4.11 µM (active) in the assay on KB-3-1; 4.61 µM (active) in the assay with CRL-7250; 14.1 µM (active) in the assay on HeLa; 25.1 µM (active) in the assay on JEG-3. In addition, the Potency result in [3], in assay [7], in assay [12], in assay [9] and in assay [10] was “inactive” throughout. Besides, the compound was classed as inactive in [8].

In the case of `CC(C)(O)/C=C/C(=O)[C@](C)(O)[C@H]1[C@H](O)C[C@@]2(C)[C@@H]3CC=C4[C@@H](C[C@H](O)C(=O)C4(C)C)[C@]3(C)C(=O)C[C@]12C`, the Potency was 0.448 µM (active) in [1]; 0.252 µM (active) in assay [5]; 0.142 µM (active) in assay [6]; 0.709 µM (active) in the assay on HEK293; 3.17 µM (active) with NIH3T3; 0.398 µM (active) with CAOV3. Further, the Potency is 1.41 µM (active) in the assay with CASKI; 2.51 µM (active) in the assay with HeLa; 1.26 µM (active) with OV90; 2.51 µM (active) in the assay with PA-1; 0.794 µM (active) with SKOV3; 1.26 µM (active) in the assay with Tov-21-G. The Potency result in assay [3], in [4], in assay [7], in assay [12], in assay [14] and in assay [9] was “inactive” throughout. Also, the Potency result with C33A was “inactive”. For the same compound, in [8], the outcome was inactive.
